MPTP block = permeability transition pore inhibition; inhibition, % at 10 µM; isolated mouse mitochondria, Ca2+ swelling absorbance, 30 min; 1.4% of 360,000 active;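 active means inhibition of 50% or more, scaled per plate between neutral and stimulator controls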
NadD inh = NadD (S. aureus) enzyme inhibition; purified NadD enzyme, colorimetric absorbance read-out; inhibition, % at 20 µM; 0.78% of 360,000 active; AID 602399; in the data active means inhibition above about 26%
H9c2 TAG inh = reduces triacylglycerol accumulation in H9c2 cells. 0.66% of 230,000 active. Nile Red lipid (TAG) fluorescence; cells loaded with 200 µM oleic acid. inhibition, % at 12.5 µM;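 active means pattern-corrected inhibition of lipid staining of at least 50% with the nuclear-stain viability signal not falling by more than 50%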
aDG glyco up = increases alpha dystroglycan glycosylation; Pro5-aDG cells, alpha-DG glycosylation AlphaScreen (IIH6); 0% Pro5, 100% B10-LARGE cell signal; 0.22% of 360,000 active; activation, % at 10 µM;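 active means activation of at least 8% versus controls, or a plate z-score of at least 8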;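 further: Pro5 are CHO cells carrying HIG-tagged alpha-DG that lacks glycosylation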
aDG glyco conf = alpha-DG glycosylation activation, confirmation | shares compounds with aDG glyco up | Pro5-aDG cells, IIH6 AlphaLISA; scaled to LARGE-overexpressing B10 cells as 100% | activation, % at 10 µM (by protocol) | 17% of 600 active | AID 651671;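 active means activation of at least 7% in one or more replicates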;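 further: cells exposed to compound for two days before detection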
Large screens that a line does not name were inactive (follow-up assays come after a bar, where shown). Rows were chosen to be rich in hits. Some 2.7% of all compounds tested hit in one or more screens of this group.

CN1CC[n+]2cnc3ccccc3c21	aDG glyco up 6.2 (no result: H9c2 TAG inh) | aDG glyco conf inactive
O=C(O)c1cccc(NS(=O)(=O)c2ccc(C3CCCCC3)cc2)c1	none
N#CCC(=O)Nc1ccc(C(=O)OCC(=O)N=c2sccn2Cc2ccccc2Cl)cc1	aDG glyco up 5.4 | aDG glyco conf inactive
Cc1c(N=C2N=C(NC(=O)NC(C)(C)C)c3ccccc32)c(=O)n(-c2ccccc2)n1C	none
NS(=O)(=O)c1ccc(N=Nc2ccc(O)c3ncccc23)cc1	none (no result: H9c2 TAG inh)
O=C1NC(=Nc2ccc(F)cc2)SC1Cc1ccc(F)cc1 (configuration not stated)	none
CN(C)c1ccc(C(=O)OCC(=O)c2ccc[nH]2)cc1	none
c1cncc(-c2nnc(-c3cccnc3)nn2)c1	aDG glyco up 13 | aDG glyco conf 7.6
NC(CSC1(c2ccc(F)cc2)c2ccccc2-c2ccccc21)C(=O)O (configuration not stated)	none
CCOC(=O)c1cc(-c2ccc(F)cc2)n(CCC(=O)NC2CCN(Cc3ccccc3)CC2)c1C	aDG glyco up 8.4 (no result: H9c2 TAG inh) | aDG glyco conf 3.5
COc1ccccc1Cc1c(C2CCCCC2)nc2c3ccccc3ccn12	none (no result: H9c2 TAG inh)
Cc1ccc(NC(=O)COc2ccccc2)c(NC(=O)c2ccco2)c1	none
Cc1ccc(N(Cc2ccccc2)C(=O)c2cc(S(=O)(=O)N3CCOCC3)ccc2C)cc1	none
CCOC(=O)CN(C(=O)CSc1nnc(CNc2ccc(F)cc2)n1CC)c1ccc(F)cc1	aDG glyco up 5.2 | aDG glyco conf inactive
CCN1CCN(S(=O)(=O)c2ccc(C(=O)Nc3sc4c(c3C(N)=O)CCN(CC)C4)cc2)CC1	none
O=C(NCc1ccncc1)C1CCN(S(=O)(=O)c2ccc(Cl)c(C(F)(F)F)c2)CC1	none
Cc1oc(/N=C/c2ccccc2)c(C#N)c1C	none (no result: H9c2 TAG inh)
CCN1CCc2c(sc(NC(=O)c3ccc(S(=O)(=O)N4CC(C)OC(C)C4)cc3)c2C(N)=O)C1 (configuration not stated)	aDG glyco up 17 (no result: H9c2 TAG inh) | aDG glyco conf inactive
c1coc(-c2cc3nc(NC4CCCCC4)ccn3n2)c1	none
COc1ccccc1N(C)S(=O)(=O)c1ccc(C(=O)Nc2nc(C)cs2)cc1	none
O=C1c2ccccc2C(Nc2ccc(S(=O)(=O)N3CCOCC3)cc2)N1c1cccnc1 (configuration not stated)	aDG glyco up 10 | aDG glyco conf inactive
COC(=O)c1sccc1NC(=O)c1cc(-c2ccc(C)cc2)nc2ccccc12	none
CCCCc1c(-c2ccccc2F)ncn1CCc1ccccc1OC	none (no result: H9c2 TAG inh)
COC(=O)C1CCN(C(=O)COC(=O)c2cc(-c3ccccc3)nc3ccc(OC)cc23)CC1	aDG glyco up 6.7 | aDG glyco conf inactive
CCC(c1nnnn1Cc1cccs1)N1CCN(c2nc3ccccc3s2)CC1 (configuration not stated)	aDG glyco up 12 | aDG glyco conf 3.4
Cc1ccc(NS(=O)(=O)c2ccc(-n3cccn3)cc2)c(Cl)c1	none
CCn1cc(C(=O)NCC(OC)OC)c(=O)c2cc(S(=O)(=O)N3CCOCC3)ccc21	aDG glyco up 7.6 (no result: H9c2 TAG inh) | aDG glyco conf inactive
CCOC1=C2CN(S(=O)(=O)c3ccc(C)cc3)[C@H](c3ccccc3)C[C@@H]2N(S(=O)(=O)c2ccc(C)cc2)[C@H](c2ccccc2)C1	aDG glyco up 6.8 (no result: H9c2 TAG inh) | aDG glyco conf inactive
Cn1c(SCc2cccc([N+](=O)[O-])c2)nc2ccccc2c1=O	aDG glyco up 2.6 | aDG glyco conf inactive
COc1ccc(CNc2nc3ccccc3n2CCN2CCCCC2)cc1	none
CCc1ccc(N2CC(C(=O)Nc3ccc4c(c3)OCO4)CC2=O)cc1 (configuration not stated)	none
CCOC(=O)C1=C(C)OC(N)=C(C#N)C1c1ccc(OC)c(C)c1OC (configuration not stated)	aDG glyco up 9.7 (no result: H9c2 TAG inh) | aDG glyco conf inactive
Cc1cc(-c2onc(C)c2C(=O)Nc2ccc(C(F)(F)F)cc2)no1	none
C/C(=N\Nc1nc(C)cc(-c2ccccc2)n1)c1ccc(C)o1	aDG glyco up 4.6 | aDG glyco conf inactive
Cc1cc(OCc2nc(-c3cccs3)no2)cc(C)c1Cl	aDG glyco up 7.7 | aDG glyco conf inactive
CC(=O)N1CCN(c2ccc(NC(=O)c3ccc([N+](=O)[O-])cc3Cl)cc2)CC1	none
CCOC(=O)c1cn2ccc(C)cc2n1	aDG glyco up 20 | aDG glyco conf inactive
Cc1cccc(C)c1NC(=O)C(c1ccncc1)N1CCN(C)CC1 (configuration not stated)	aDG glyco up 9.8 (no result: NadD inh, H9c2 TAG inh) | aDG glyco conf inactive
CCCCCNCC(=O)Nc1cccc(C(=O)Nc2cccc(C(F)(F)F)c2)c1	aDG glyco up 16 | aDG glyco conf 10
O=C(Nc1ccccc1)c1ccccc1OCc1ccc(F)cc1	aDG glyco up 3.8 | aDG glyco conf inactive
Fc1ccc(C2=Nc3cccc4cccc(c34)N2)cc1	none (no result: H9c2 TAG inh)
Cc1cccc(Nc2ncnc3ccc(Br)cc23)c1	none (no result: H9c2 TAG inh)
O=C(NNc1ccc([N+](=O)[O-])cc1)c1ccccc1Cl	none
NNc1nnc2c3cc(F)ccc3n(Cc3ccccc3)c2n1	aDG glyco up 5.1 | aDG glyco conf inactive
Cc1ccc(-c2nc(CC(=O)Nc3cccc(S(=O)(=O)NC4=NCCC4)c3)cs2)cc1	none
CCOc1ccc(N2CC(C(=O)N3CCN(c4ccccn4)CC3)CC2=O)cc1 (configuration not stated)	aDG glyco up 10 | aDG glyco conf 10
COc1ccc(N2CCN(Cc3nc(N)nc(Nc4ccccc4OC)n3)CC2)cc1	aDG glyco up 12 | aDG glyco conf inactive
CCCCN1C(=O)C(CC(=O)NC2CCCC2)CC(C(=O)N2CCOCC2)=C1C (configuration not stated)	none
CC(=O)c1ccc(N2CCN(C(=O)Nc3ccc(C(C)C)cc3)CC2)cc1	aDG glyco up 7.4 | aDG glyco conf 6.8
O=C(CN1C2=NCCCN2c2ccccc21)c1ccc([N+](=O)[O-])cc1	aDG glyco up 7.5 | aDG glyco conf inactive
Cc1cc(=O)c2ccc(C(F)(F)F)cc2[nH]1	none
CC1CCCCC1NC(=O)Cc1ccc(S(=O)(=O)N2CCOCC2)s1 (configuration not stated)	aDG glyco up 6.0 | aDG glyco conf inactive
CC(=O)N(C)c1ccc(NC(=O)C(Sc2ccccc2)c2ccccc2)cc1 (configuration not stated)	none (no result: H9c2 TAG inh)
CCCCc1ccc(NC(=O)N2CCN(c3cc(C)nc4ccccc34)CC2)c(C)c1	aDG glyco up 3.3 (no result: H9c2 TAG inh) | aDG glyco conf inactive
CCOC(=O)N1CCC(N2C(=O)c3ccc(C(=O)Nc4ccc(F)cc4F)cc3C2=O)CC1	aDG glyco up 8.8 | aDG glyco conf inactive
Cc1cc(C(=O)N2CCC2(C)C(=O)NCC(C)(C)C)nn1C (configuration not stated)	none
CN1CCc2c(sc(NC(=O)c3ccc(C(=O)c4ccccc4)cc3)c2C(N)=O)C1	aDG glyco up 12 | aDG glyco conf inactive

High-throughput results (PubChem)
